Data on 80 molecules can be found in the supplement of paper PMC11150407.

Usually cell viability stands for a read-out of living cells in per cent, often relative to untreated cells.

Each structure is given as a SMILES string. Where a name gives a salt, the structure may show the parent alone. The whole screen tested about 2,100 compounds, of which about 180 (8.6%) showed an effect of 50% or more. Shown is part of a subset that was picked to be rich in strong results.

The test has as its system MOLM1 and UCSD/AML1 (averaged). The test is described as follows: cell viability relative to DMSO control (POC); higher = less growth inhibition. The settings on record: 1 µM; 72 h. On the procedure: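 Primary viability screen in the 3q26 EVI1-high AML cell lines MOLM1 and UCSD/AML1 (1.5e3 cells/well, 384-well), compounds at 1 uM for 72 h. ATP CellTiter-Glo read-out given as percent of viable cells over DMSO control (POC), averaged over duplicates. DMSO was the negative control and 5 uM etoposide the positive control. This mapping covers the MicroSource Spectrum and Selleck anticancer libraries (drug names).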
Consider `C[C@@H]1CC[C@@]2(OC1)O[C@H]1C[C@H]3[C@@H]4CC[C@H]5C[C@@H](O)CC[C@]5(C)[C@H]4CC[C@]3(C)[C@H]1[C@@H]2C`, for which the cell viability was 97.1%.
As for `CCC[C@H](NC(=O)/C(C#N)=C/c1cccc(Br)n1)c1ccccc1`, the cell viability is 57.8%.
Consider `COc1ccc(C=CC(=O)O)cc1OC`, for which the cell viability came out at 106%.
Take `CC(=O)c1c(O)cc(O)cc1O`: the cell viability is 106%.
Regarding `O=C(O)C(=O)O.[NH-]C1CCCCC1[NH-].[Pt+2]` (stereo not given) [Oxaliplatin (Eloxatin)], the cell viability was found to be 41.3%.
The result for `O=C(NC1CCCCC1)NC1CCCCC1` reads 120%; that for `CC(C)=CCOc1cc2oc(=O)ccc2cc1O`, 98%; that for `O=c1cc(-c2cc(O)c(O)c(O)c2)oc2cc(O)cc(O)c12`, 106%.
In the case of `COC(=O)C[C@H]1C2(C)CC34OC5(C)O[C@@]6([C@H](OC(C)=O)C(OC(C)=O)[C@]7(C)C(/C(=C(/O)C(C)C)C(=O)O[C@H]7c7ccoc7)[C@@]6(O5)[C@H](OC(C)=O)[C@@]3(O)C2OC(=O)C(C)C)[C@]14C` (stereo not given in full), the cell viability was 102%.
In the case of `O=C(O)CCC(=O)OC[C@@H](NC(=O)C(Cl)Cl)[C@H](O)c1ccc([N+](=O)[O-])cc1`, the cell viability was found to be 40.2%.
Take `CCCCCCCCCCCCCCCC(=O)OC[C@@H](NC(=O)C(Cl)Cl)[C@H](O)c1ccc([N+](=O)[O-])cc1`: the cell viability was determined as 96.2%.
In the case of `O=C(N[C@H](CO)[C@H](O)c1ccc([N+](=O)[O-])cc1)C(Cl)Cl`, the cell viability was 101%.
Regarding `C[C@@H]1CC[C@@]23CCC4(C)[C@@](C=CC5[C@@]6(C)CCC(=O)C(C)(C)C6CC[C@]54C)(OC2=O)C3[C@H]1C` (stereo not given in full), the cell viability turned out to be 95.6%.
As to `Oc1cc(O)c2c(c1)O[C@H](c1cc(O)c(O)c(O)c1)[C@H](O)C2`, the cell viability worked out at 97.9%.
For the molecule `COc1ccc2c(c1)OC[C@@H](Cc1ccc(OC)c(OC)c1)[C@@H]2O`, the cell viability worked out at 82.3%.
In the case of `CCCCCC/C=C\CCCCCCCc1cccc(O)c1C(=O)O`, the cell viability turned out to be 81.2%.
On to `CC(=O)O[C@H]1CC[C@@]2(C)[C@H](CC[C@@H]3[C@@H]2CC[C@]2(C)[C@@H]4[C@H](C[C@@H]32)O[C@]2(CC[C@@H](C)CO2)[C@H]4C)C1`, for which the cell viability worked out at 94.2%.
For `COC1=C2C[C@@H](C)C[C@H](OC)[C@H](O)[C@@H](C)/C=C(\C)[C@H](OC(N)=O)[C@@H](OC)/C=C\C=C(/C)C(=O)NC(=CC1=O)C2=O` [Geldanamycin], the cell viability was 0.865%.
As for `C=CCNC1=C2C[C@@H](C)C[C@H](OC)[C@H](O)[C@@H](C)/C=C(\C)[C@H](OC(N)=O)[C@@H](OC)/C=C\C=C(/C)C(=O)NC(=CC1=O)C2=O` [17-AAG (Tanespimycin)], the cell viability is 29.1%.
Regarding `CO[C@H]1/C=C\C=C(/C)C(=O)NC2=CC(=O)C(NCCN(C)C)=C(C[C@@H](C)C[C@H](OC)[C@H](O)[C@@H](C)/C=C(\C)[C@@H]1OC(N)=O)C2=O` [17-DMAG HCl (Alvespimycin)], the cell viability worked out at 2.31%.
As for `C=C1[C@@H]([C@@]2(C)C=CC(=O)C(C)(C)[C@@H]2CC(=O)OC)CC[C@@]2(C)[C@H](c3ccoc3)OC(=O)[C@H]3O[C@]132`, the cell viability amounted to 102%.
Regarding `COC1=CC(=O)C=C(OC)C1=O`, the cell viability was 91.5%.
Regarding `COc1cc(OC)c(C(C)=O)c(O)c1C`, the cell viability was 111%.
With `CN[C@@H](C)C(=O)N[C@H]1CN(C(=O)CC(C)C)CC[C@H]2CC[C@@H](C(=O)NC(c3ccccc3)c3ccccc3)N2C1=O`, the cell viability was 68.5%.
The result for `CON` reads 109%; that for `CC(=O)OC/C=C(\C)CC/C=C(\C)CC/C=C(\C)CC/C=C(\C)CC/C=C(\C)CC/C=C(\C)CC/C=C(\C)CC/C=C(\C)CCC=C(C)C`, 106%.
As for `O=C1C=C2CC3(O)COc4c(ccc(O)c4O)C3=C2C=C1O` (stereo not given), the cell viability came out at 97.6%.
The figure for `Cc1c2oc3c(C)ccc(C(=O)N[C@@H]4C(=O)N[C@H](C(C)C)C(=O)N5CCC[C@H]5C(=O)N(C)CC(=O)N(C)[C@@H](C(C)C)C(=O)O[C@@H]4C)c3nc-2c(C(=O)N[C@@H]2C(=O)N[C@H](C(C)C)C(=O)N3CCC[C@H]3C(=O)N(C)CC(=O)N(C)[C@@H](C(C)C)C(=O)O[C@@H]2C)c(N)c1=O` is 1.96%.
Regarding `Cc1[nH]c(/C=C2\C(=O)Nc3ccc(S(=O)(=O)N(C)c4cccc(Cl)c4)cc32)c(C)c1C(=O)N1CCN(C)CC1`, the cell viability was 62.8%.
`Cc1[nH]c(/C=C2\C(=O)Nc3ccc(S(=O)(=O)Cc4c(Cl)cccc4Cl)cc32)c(C)c1C(=O)N1CCC[C@@H]1CN1CCCC1`: the cell viability worked out at 92.1%.
`CCN(CC)CCNC(=O)c1c(C)[nH]c(/C=C2\C(=O)Nc3ccc(F)cc32)c1C` [Sunitinib Malate (Sutent)]: the cell viability amounted to 32.9%.
Turning to `CC(=O)Oc1cc(-c2coc3cc(OC(C)=O)c(OC(C)=O)c(OC(C)=O)c3c2=O)cc(OC(C)=O)c1OC(C)=O`, the cell viability amounted to 93.9%.
With `CC(=O)O[C@@H]1CC2C(C)(C)[C@H](O)C=C[C@]2(C)C2CC[C@@]3(C)[C@H](c4ccoc4)OC(=O)C4OC43[C@@]21C` (stereo not given in full), the cell viability was found to be 98.8%.
For `O=c1c2ccccc2oc2ccccc12`, the cell viability came to 101%.
For the molecule `CC(=O)Nc1nc(C)c(-c2ccc(Cl)c(S(=O)(=O)NCCO)c2)s1`, the cell viability was found to be 56.6%.
The result for `Nc1ccccc1NC(=O)c1ccc(CNC(=O)OCc2cccnc2)cc1` [Entinostat (MS-275, SNDX-275)] reads 12.6%.
Take `Nc1ccccc1NC(=O)c1ccc(CNc2nccc(-c3cccnc3)n2)cc1` [Mocetinostat (MGCD0103)]: the cell viability was 4.85%.
Regarding `O=C(CCNNC(=O)c1ccncc1)NCc1ccccc1`, the cell viability was 90.2%.
The result for `O=C(NCO)c1cccnc1` reads 106%; that for `COc1c2ccoc2c(OC)c2oc(=O)ccc12`, 115%.
`CC(NC(=O)c1ccccc1/N=C/c1c(O)ccc2ccccc12)c1ccccc1` (stereo not given) [Sirtinol]: the cell viability is 103%.
The result for `CCc1cc(C(N)=S)ccn1` reads 97.8%; that for `CCc1ccc2c(O)c3c(cc2c1C(=O)OC)C(=O)c1c(O)ccc(O)c1C3=O`, 102%.
Regarding `NC(=O)c1ccc(I)c([N+](=O)[O-])c1` [Iniparib (BSI-201)], the cell viability was 103%.
As to `C[C@H]1COC2=C1C(=O)C(=O)c1c2ccc2c1CCCC2(C)C`, the cell viability amounted to 97.7%.
The result for `C=C1C(=O)O[C@@H]2C[C@@]3(C)CCC[C@H](C)C3=C[C@H]12` reads 74%.
`COc1cccc(O)c1O`: the cell viability was found to be 110%.
Turning to `C=CCn1c(=O)c2cnc(Nc3ccc(N4CCN(C)CC4)cc3)nc2n1-c1cccc(C(C)(C)O)n1`, the cell viability is 19.2%.
For `CO[C@@H](C(=O)N1Cc2[nH]nc(NC(=O)c3ccc(N4CCN(C)CC4)cc3)c2C1)c1ccccc1`, the cell viability was found to be 13.4%.
`CC(C(=O)O)[C@H]1CCC2C3CC=C4C[C@@H](O)CC[C@]4(C)C3CC[C@@]21C` (stereo partly drawn) [3beta-HYDROXY-23,24-BISNORCHOL-5-ENIC ACID]: the cell viability worked out at 109%.
As for `CNCc1ccccc1`, the cell viability was determined as 104%.
Regarding `C=CC1=C(C)/C(=C/c2[nH]c(Cc3[nH]c(/C=C4\NC(=O)C(C)=C4C=C)c(C)c3CCC(=O)O)c(CCC(=O)O)c2C)NC1=O`, the cell viability was found to be 91.9%.
Consider `C=CC(C)(O)CCC=C(C)CCC=C(C)C` (mixture of isomers), for which the cell viability was 93.6%.
As for `COc1cc(OC)c(/C=C/S(=O)(=O)Cc2ccc(OC)c(NCC(=O)O)c2)c(OC)c1`, the cell viability worked out at 41.4%.
Turning to `NCCC(O)(P(=O)(O)O)P(=O)(O)O` [Pamidronate Disodium], the cell viability amounted to 79.9%.
On to `COc1cc2c(cc1OC)Cc1cc(OC)c(OC)cc1Cc1cc(OC)c(OC)cc1C2`, for which the cell viability came to 113%.
As to `CC1=CC(=O)C(C(C)C)=CC1=O`, the cell viability worked out at 97.2%.
With `CC[C@@]1(O)C(=O)OCc2c1cc1n(c2=O)Cc2cc3cc(O)ccc3nc2-1`, the cell viability came out at 7.32%.
In the case of `CCc1c2c(nc3ccc(OC(=O)N4CCC(N5CCCCC5)CC4)cc13)-c1cc3c(c(=O)n1C2)COC(=O)[C@]3(O)CC` [Irinotecan], the cell viability turned out to be 13%.
Regarding `CC[C@@]1(O)C(=O)OCc2c1cc1n(c2=O)Cc2cc3c(CN(C)C)c(O)ccc3nc2-1` [Topotecan HCl], the cell viability was determined as 2.12%.
Take `CCc1c2c(nc3ccc(OC(=O)N4CCC(N5CCCCC5)CC4)cc13)-c1cc3c(c(=O)n1C2)COC(=O)[C@]3(O)CC` [Irinotecan HCl Trihydrate (Campto)]: the cell viability is 15.9%.
Consider `COc1cc(/C=C/CO)ccc1O`, for which the cell viability was found to be 87.7%.
The result for `O=C(O)/C=C/C=C/c1ccc2c(c1)OCO2` reads 109%; that for `CC(=O)O[C@@H]1C[C@@]2(C)C(CC[C@@H]2C(C)=O)C2CCC3=CC(=O)CC[C@]3(C)C21` (stereo not given in full), 91.1%; that for `CC(N)C12CC3CC(CC(C3)C1)C2` (stereo not given), 105%.
The result for `COc1cc2c(cc1OC)C1(O)C(=O)c3ccc(O)c(C(=O)O)c3OC1CO2` (stereo not given) reads 101%; that for `COc1ccc2c(c1OC)OC[C@@H](c1ccc(OC)c(OC)c1OC)C2`, 113%; that for `COc1cc(C)c(C(=O)Oc2cc(C)c(C(=O)O)c(O)c2C)c(O)c1C=O`, 91.2%.
For `C[C@H](N)C(=O)NC(Cc1ccccc1)C(=O)O` (mixture of isomers), the cell viability stood at 100%.
With `CC1(C)CC2C1CC[C@]1(C)CCC3C(C(=O)O)CC(=O)O[C@@]32C1` (stereo not given in full) [3-HYDROXY-4-(SUCCIN-2-YL)-CARYOLANE delta-LACTONE], the cell viability was 103%.
The figure for `C[C@@H]1C(=O)O[C@H]2C[C@@]34[C@H]5C[C@@H](C(C)(C)C)[C@]36[C@@H](OC(=O)[C@@H]6O)O[C@@]4(C(=O)O5)[C@]21O` is 94.4%; for `COc1ccc([C@@H](C)C(=O)c2ccc(O)cc2O)cc1` it is 112%; for `CC1(COc2ccc3c(c2)ncn3-c2ccc3cccc(N4CCC(N)CC4)c3n2)COC1` it is 29.2%.
As to `C[C@@]12CCc3occc3[C@H]1CC[C@@]13C[C@@H](CC[C@H]12)[C@@](O)(CO)C3`, the cell viability stood at 89.6%.
The result for `COc1c(-c2ccccc2)oc2c(ccc3occc32)c1=O` reads 97.3%.
The result for `O[C@H]1[C@H](O)[C@@H](O)C2OC[C@H]1O2` reads 110%; that for `COc1ccc(-c2ccc3c(N4CCOCC4)nc(N4C[C@@H](C)O[C@@H](C)C4)nc3n2)cc1CO`, 30.1%.
With `COc1ccc(-c2ccc3c(N4CCOC[C@@H]4C)nc(N4CCOC[C@@H]4C)nc3n2)cc1CO`, the cell viability was found to be 23.6%.
In the case of `O=C(O)C(S)C(S)C(=O)O` (stereo not given), the cell viability came out at 115%.
In the case of `O=C1c2ccccc2C(=O)c2c1ccc(O)c2O`, the cell viability stood at 95.7%.
